The supplement of paper PMC12494721
Where a name gives a salt, the structure may show the parent alone.

Columns and labels:
Conditions in all cases: incubation time: 27 h, anaerobic, 37 °C;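 for the amine columns active = adjusted P below 0.05 in both replicates with a change the same way and a mean fold change under 0.8 or over 1.25; inactive = the rest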
[1] = tested on: Clostridium sporogenes DSM 1664; experiment: growth (OD595) fold change vs plate DMSO controls (fold change (ratio)); higher = more growth
Summary of the method: (§1)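 Anaerobic mGAM cultures in 96-well plates were grown for 27 h at 37 °C, and absorbance was then read at 595 nm. After blank and compound background correction with 20 µM compound solutions in water, a calibration factor of 5 gave OD. Growth is the fold change relative to the median of each plate's DMSO controls. Values are means of 2 biological replicates, with fold changes above 1.5 set to NA.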

[2] = tested on: Escherichia coli IAI1; experiment: as above
Summary of the method: as §1

[3] = tested on: Klebsiella aerogenes DSM 30053; experiment: as above
Summary of the method: as §1

[4] = tested on: Ruminococcus gnavus DSM 108212; experiment: as above
Summary of the method: as §1

[5] = tested on: Klebsiella aerogenes DSM 30053; experiment: fold change of Histamine concentration vs plate DMSO controls (fold change (ratio)); higher = more amine produced, active = hit call of the paper (significant change in both replicates, either direction)
Summary of the method: (§2)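 Amines were quantified by LC–triple-quadrupole MS in dynamic MRM mode against external calibration curves, with drift correction within each batch. The samples were whole anaerobic mGAM cultures of four gut bacterial strains, grown for 27 h at 37 °C in 80 µL wells and extracted with cold acetonitrile/methanol with 0.1% formic acid, then centrifuged. Values are reported as fold change over DMSO controls on the same plate. The mean of 2 biological replicates is given.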

[6] = tested on: Clostridium sporogenes DSM 1664; experiment: fold change of Tryptamine concentration vs plate DMSO controls (fold change (ratio)); higher = more amine produced, active = hit call of the paper (significant change in both replicates, either direction)
Summary of the method: as §2

[7] = tested on: Ruminococcus gnavus DSM 108212; experiment: as above
Summary of the method: as §2

[8] = tested on: Escherichia coli IAI1; experiment: fold change of Putrescine concentration vs plate DMSO controls (fold change (ratio)); higher = more amine produced, active = hit call of the paper (significant change in both replicates, either direction)
Summary of the method: as §2

[9] = tested on: Klebsiella aerogenes DSM 30053; experiment: as above
Summary of the method: as §2

[10] = tested on: Escherichia coli IAI1; experiment: fold change of Cadaverine concentration vs plate DMSO controls (fold change (ratio)); higher = more amine produced, active = hit call of the paper (significant change in both replicates, either direction)
Summary of the method: as §2

[11] = tested on: Klebsiella aerogenes DSM 30053; experiment: as above
Summary of the method: as §2

[12] = tested on: Ruminococcus gnavus DSM 108212; experiment: fold change of 2-Phenylethylamine concentration vs plate DMSO controls (fold change (ratio)); higher = more amine produced, active = hit call of the paper (significant change in both replicates, either direction)
Summary of the method: as §2

Row | Compound | growth [1] | growth [2] | growth [3] | growth [4] | fold change of Histamine concentration [5] | fold change of Tryptamine concentration [6] | fold change of Tryptamine concentration [7] | fold change of Putrescine concentration [8] | fold change of Putrescine concentration [9] | fold change of Cadaverine concentration [10] | fold change of Cadaverine concentration [11] | fold change of 2-Phenylethylamine concentration [12]
1 | CN(C)CCOC1=Cc2ccccc2Sc2ccc(Cl)cc21 [Zotepine] (20 µM) | 1.11 | 1.07 | 1.05 | 1.34 | 1 (inactive) | 1.01 (inactive) | 0.902 (inactive) | 1.08 (inactive) | 0.99 (inactive) | 1.05 (inactive) | 0.993 (inactive) | 0.924 (inactive)
2 | N=C(N)NCCN1CCCCCCC1 [Guanethidine sulfate] (20 µM) | 1.13 | 0.988 | 1.1 | 0.933 | 0.834 (inactive) | 1.07 (inactive) | 1.1 (inactive) | 0.97 (inactive) | 0.953 (inactive) | 0.9 (inactive) | 1.04 (inactive) | 1.11 (inactive)
3 | O=C(O)C[C@H](O)C[C@H](O)/C=C/c1c(C2CC2)nc2ccccc2c1-c1ccc(F)cc1 [Pitavastatin calcium] (20 µM) | 1.08 | 1.01 | 0.996 | 1.12 | 1.03 (inactive) | 0.992 (inactive) | 0.997 (inactive) | 1.01 (inactive) | 1.01 (inactive) | 1 (inactive) | 0.997 (inactive) | 1.04 (inactive)
4 | N=C(N)c1ccc(OCCCCCOc2ccc(C(=N)N)cc2)cc1 [Pentamidine isethionate] (20 µM) | 1.15 | 1.05 | 0.985 | 1.35 | 0.984 (inactive) | 0.79 (inactive) | 0.365 (active) | 0.993 (inactive) | 0.914 (inactive) | 0.825 (inactive) | 1.01 (inactive) | 0.38 (active)
5 | Cc1cccc(C)c1NC(=O)C(C)N (centres undefined) [Tocainide hydrochloride] (20 µM) | 0.909 | 1.02 | 0.994 | 1.06 | 1.06 (inactive) | 1.01 (inactive) | 1.02 (inactive) | 1.03 (inactive) | 1 (inactive) | 0.983 (inactive) | 0.976 (inactive) | 1.05 (inactive)
6 | COC(=O)C1=C(C)NC(C)=C(C(=O)OC)C1c1ccccc1[N+](=O)[O-] [Nifedipine] (20 µM) | 1.07 | 1.12 | 0.991 | 0.883 | 1.05 (inactive) | 1.02 (inactive) | 1 (inactive) | 1.05 (inactive) | 1.01 (inactive) | 0.955 (inactive) | 1 (inactive) | 0.92 (inactive)
7 | CC(=O)[C@@]12O[C@](C)(c3ccccc3)O[C@@H]1C[C@H]1[C@@H]3CCC4=CC(=O)CC[C@]4(C)[C@H]3CC[C@@]12C [Algestone acetophenide] (20 µM) | 1.03 | 1.22 | 0.998 | 1.13 | 1.03 (inactive) | 0.919 (inactive) | 1.08 (inactive) | 1.3 (inactive) | 1.01 (inactive) | 0.955 (inactive) | 1 (inactive) | 1.1 (inactive)
8 | Oc1ccccc1O [Catechol] (20 µM) | 1.11 | 1.01 | 0.966 | 0.98 | 1 (inactive) | 0.972 (inactive) | 0.979 (inactive) | 1.02 (inactive) | 1.01 (inactive) | 1.16 (inactive) | 0.978 (inactive) | 0.971 (inactive)
9 | CC[C@@H]([C@H](C)O)n1ncn(-c2ccc(N3CCN(c4ccc(OC[C@@H]5CO[C@@](Cn6cncn6)(c6ccc(F)cc6F)C5)cc4)CC3)cc2)c1=O [Posaconazole hydrate] (20 µM) | 0.942 | 1.02 | 1.02 | 1.03 | 1.11 (inactive) | 0.993 (inactive) | 1 (inactive) | 1.04 (inactive) | 1.03 (inactive) | 1.02 (inactive) | 0.992 (inactive) | 1.02 (inactive)
10 | CC(C)Nc1ncccn1 [Isaxonine] (20 µM) | 1.12 | 0.989 | 1.07 | 1.01 | 0.936 (inactive) | 1.05 (inactive) | 0.919 (inactive) | 1 (inactive) | 1.04 (inactive) | 1.01 (inactive) | 1.01 (inactive) | 0.894 (inactive)
11 | CC(C(=O)O)c1cccc(Oc2ccccc2)c1 (centres undefined) [Fenoprofen calcium salt dihydrate] (20 µM) | 0.882 | 0.997 | 1.04 | 1.21 | 0.981 (inactive) | 0.945 (inactive) | 0.951 (inactive) | 0.976 (inactive) | 0.983 (inactive) | 1.03 (inactive) | 1 (inactive) | 0.937 (inactive)
12 | O=C(Nc1cccc2c(=O)cc(-c3nnn[nH]3)oc12)c1ccc(OCCCCc2ccccc2)cc1 [Pranlukast] (20 µM) | 1.1 | 1.07 | 0.999 | 0.934 | 0.986 (inactive) | 0.686 (active) | 0.804 (inactive) | 1.02 (inactive) | 1.01 (inactive) | 1.03 (inactive) | 1.02 (inactive) | 0.865 (inactive)
13 | CCCNC(C)C(=O)Nc1c(C)csc1C(=O)OC (centres undefined) [Articaine hydrochloride] (20 µM) | 0.923 | 1.08 | 1.03 | 1.12 | 0.917 (inactive) | 1.06 (inactive) | 1.06 (inactive) | 0.985 (inactive) | 0.992 (inactive) | 0.966 (inactive) | 1.01 (inactive) | 1.09 (inactive)
14 | Cc1onc(-c2ccccc2)c1-c1ccc(S(N)(=O)=O)cc1 [Valdecoxib] (20 µM) | 0.979 | 0.98 | 0.973 | 0.87 | 1.08 (inactive) | 0.955 (inactive) | 0.961 (inactive) | 1.07 (inactive) | 0.983 (inactive) | 1.03 (inactive) | 0.972 (inactive) | 0.92 (inactive)
15 | O=C(OCCOCCO)c1ccccc1Nc1cccc(C(F)(F)F)c1 [Etofenamate] (20 µM) | 1.2 | 1.09 | 1.1 | 1.2 | 0.902 (inactive) | 0.955 (inactive) | 0.883 (inactive) | 1.05 (inactive) | 0.998 (inactive) | 1.02 (inactive) | 1.02 (inactive) | 0.861 (inactive)
16 | CCN(CCCCOC(=O)c1ccc(OC)c(OC)c1)C(C)Cc1ccc(OC)cc1 (centres undefined) [Mebeverine hydrochloride] (20 µM) | 0.955 | 1.25 | 0.995 | 0.632 | 0.903 (inactive) | 1.01 (inactive) | 0.985 (inactive) | 1.15 (inactive) | 1.05 (inactive) | 1.04 (inactive) | 1.02 (inactive) | 1.01 (inactive)
17 | C=CC[C@@H]1/C=C(\C)C[C@H](C)C[C@H](OC)[C@H]2O[C@@](O)(C(=O)C(=O)N3CCCC[C@H]3C(=O)O[C@H](/C(C)=C/[C@@H]3CC[C@@H](O)[C@H](OC)C3)[C@H](C)[C@@H](O)CC1=O)[C@H](C)C[C@@H]2OC [Tacrolimus Monohydrate] (20 µM) | 0.867 | 1.04 | 1.02 | 1.02 | 1.02 (inactive) | 1.02 (inactive) | 1.01 (inactive) | 1.05 (inactive) | 1.02 (inactive) | 1.01 (inactive) | 1.01 (inactive) | 1.02 (inactive)
18 | CN(C)c1cc(NC(=O)CNC(C)(C)C)c(O)c2c1C[C@H]1C[C@H]3[C@H](N(C)C)C(=O)C(C(N)=O)=C(O)[C@@]3(O)C(=O)C1=C2O [Tigecycline] (20 µM) | 0.926 | 1.12 | 1.18 | 1.19 | 0.865 (inactive) | 0.964 (inactive) | 1.08 (inactive) | 1.08 (inactive) | 0.991 (inactive) | 0.967 (inactive) | 1.03 (inactive) | 1.13 (inactive)
19 | CCC(=O)c1c(O)cc(O)cc1O [Flopropione] (20 µM) | 0.955 | 1.01 | 0.997 | 0.986 | 1.01 (inactive) | 1 (inactive) | 0.927 (inactive) | 1 (inactive) | 1.01 (inactive) | 1 (inactive) | 1 (inactive) | 0.896 (inactive)
20 | CC(=O)N[C@@H](CC(=O)O)C(=O)N[C@@H](CCC(=O)O)C(=O)O [Spaglumic acid] (20 µM) | 1.09 | 0.992 | 1.03 | 1.18 | 1.03 (inactive) | 1.02 (inactive) | 0.995 (inactive) | 0.939 (inactive) | 0.993 (inactive) | 0.988 (inactive) | 0.988 (inactive) | 1.02 (inactive)
21 | CCC(Cc1c(I)cc(I)c(N)c1I)C(=O)O (centres undefined) [Iopanoic acid] (20 µM) | 0.989 | 1.13 | 1 | 1.05 | 0.999 (inactive) | 0.978 (inactive) | 0.879 (inactive) | 1.1 (inactive) | 0.994 (inactive) | 1.04 (inactive) | 0.985 (inactive) | 0.969 (inactive)
22 | CN(C)CCOC(=O)C(c1ccccc1)C1(O)CCCC1 (centres undefined) [Cyclopentolate hydrochloride] (20 µM) | 0.823 | 1.04 | 1.04 | 0.93 | 0.982 (inactive) | 1.01 (inactive) | 1.02 (inactive) | 1.04 (inactive) | 0.987 (inactive) | 0.977 (inactive) | 0.99 (inactive) | 1.05 (inactive)
